PubChem BioAssay AID1508600 (Functional Genomics Laboratory (NCATS/FGL), 2020)
Out of some 53,000 sequences screened, about 3,700 (7%) were called active. This is one part of a sample in which actives are shown more often than they occur. A number with no mark means an inactive call.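 The calls were made as follows: active = gene knockdowns whose robust z-score for IL-1 alpha signal is at least 2 or at most -2, so actives lie on both sides; inactive = the rest.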

assay: Components of the Cytosolic LPS Sensing Pathway: Gene Identification via Genome-wide siRNA Screen; conditions: RAW264.7 macrophages, IL-1a HTRF, actives lie on both sides, screened at 100 nM (by protocol), cells primed 5 h with Pam3CSK4 first;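 also: robust z of the log signal after scaling to non-targeting control siRNA wells of the plate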
How it was run: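 Supernatant IL-1a by HTRF from RAW264.7 cells primed with Pam3CSK4 (5 hours) and transfected with LipidA (24 hour) after 48h siRNA knockdown at 100 nM; cell viability checked with CellTiter-Glo.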

Q: For GGACCUGGAGUAUAUGCUGTT against Mgat4f, which z-score is on record?
A: -0.611

Q: For GGAUGUGUCAGGAAAAUAGTT against Ctsm, which z-score is on record?
A: -0.176

Q: Which z-score does the source give for GGUAGACAGAGAAGAUAAATT against Slc35f5 here?
A: -2.01 (active)

Q: Which z-score does the source give for CGACAGAGUGAAAAUUAAGTT against Setd3 here?
A: -0.937

Q: With GCUCCUACGUGUCAGCCUUTT against Skor1 as the sequence, how does the z-score read?
A: -0.815

Q: Which z-score does the source give for GGCAAUUUGGAUACCAGGATT against Zfp24 here?
A: -0.563

Q: Which z-score does the source give for GGAAAUCGAAUGAAUAACCTT against Klf12 here?
A: 3.45 (active)

Q: For GGGCUAUGUAUUGUAAAUGTT against Nxf1, which z-score is on record?
A: -2.79 (active)

Q: Which z-score does the source give for GGUACCAUUCGUUCAAACCTT against 3830406C13Rik here?
A: 0.416

Q: With GCCCUCACAGCCAGAAUUGTT against Pram1 as the sequence, how does the z-score read?
A: -2.15 (active)

Q: With CGUUGUCAAAAGGACCCAUTT against Pvr as the sequence, how does the z-score read?
A: -0.766

Q: With GGAUUUCCUGUUCUUUCUATT against Prmt5 as the sequence, how does the z-score read?
A: 0.168

Q: With GCCACCGAACCUAUAAAGCTT against Scd4 as the sequence, how does the z-score read?
A: 0.265

Q: Which z-score does the source give for GGAAGAAGCUGAGGAAAGCTT against Spata1 here?
A: 0.15

Q: With GGAGAUUCGGACAAAGUGATT against Rhcg as the sequence, how does the z-score read?
A: -1.31

Q: Which z-score does the source give for GCUUAAUCCUUAGUCAGCATT against F2rl2 here?
A: -0.591

Q: Which z-score does the source give for GGCUUUUAGUACUGAUAGUTT against Neu3 here?
A: 2.6 (active)

Q: With GAGGGCUCUACAGUUUUUATT against Atp5g3 as the sequence, how does the z-score read?
A: 0.952

Q: With GCUUUCAGCUAUUGGACCCTT against Kl as the sequence, how does the z-score read?
A: 0.0919

Q: Which z-score does the source give for GGAAGGGACUGAUCGGUACTT against Igsf8 here?
A: 1.61

Q: Which z-score does the source give for GCGCAACUAAAACAGAUUGTT against Eif2ak1 here?
A: 2.2 (active)

Q: With GGUUCCCAAAGUAGAAGCATT against Dkkl1 as the sequence, how does the z-score read?
A: -0.231

Q: Which z-score does the source give for GGCAAUGGAAGUUGGAACATT against Ptch1 here?
A: -2.15 (active)

Q: With GGAAAUCAGAGAGAAGAUGTT against Nubp1 as the sequence, how does the z-score read?
A: -1.53

Q: With GGCUCUGAAUUAACUCCAGTT against Srpk3 as the sequence, how does the z-score read?
A: -0.654

Q: Which z-score does the source give for GGCAAACGAAACACUAGCATT against Cacna1d here?
A: 4.94 (active)

Q: Which z-score does the source give for GGCAGAAAAUUGUUCUUAUTT against Cpt1a here?
A: -1.49

Q: Which z-score does the source give for GGUAUGCAUGAACAUAAUGTT against Prl7c1 here?
A: 0.788

Q: Which z-score does the source give for GGGCCUGAAAAGACCAUCATT against Olfr124 here?
A: -0.424

Q: With “GGCAUUUGACUUUAUUGCATT against Nit1” as the sequence, how does the z-score read?
A: 3.54 (active)

Q: Which z-score does the source give for “CCAGAUAGGUAAAAAACAATT against Acta2” here?
A: -0.562

Q: Which z-score does the source give for CCAGUUAAACACAUUAGCCTT against Mxra8 here?
A: -0.373

Q: With GUCCUGAAGAAGCUCAAGATT against Cartpt as the sequence, how does the z-score read?
A: -0.513

Q: With GGAUCUUUUAGCUAACCUATT against Tesk2 as the sequence, how does the z-score read?
A: 1.84

Q: Which z-score does the source give for GGCUGCUAAUUGGAUUUUUTT against Ccnj here?
A: -0.936

Q: With GGACAGCACAAUUACCUUUTT against Nr3c1 as the sequence, how does the z-score read?
A: -0.299

Q: With GCAACUUGGGAACUCUUUGTT against Pnpla7 as the sequence, how does the z-score read?
A: -1.77

Q: Which z-score does the source give for GGUGUUGAAAUAAUUUCUCTT against Phospho2 here?
A: -0.285

Q: Which z-score does the source give for CGGUGAUCAAUCAUUGUAATT against Tas2r113 here?
A: -2.16 (active)

Q: With GGAGGAAAAGGCAAUCGUUTT against Mtg2 as the sequence, how does the z-score read?
A: 0.359

Q: Which z-score does the source give for GGAGGUGUGGCAUCUGGAUTT against Gsn here?
A: 1.19

Q: Which z-score does the source give for CCAGCAAAUAUCCUAGUAATT against Cdk19 here?
A: 0.111

Q: Which z-score does the source give for GCCAGUCAGAUGUACAGUCTT against Pbx1 here?
A: 3.28 (active)

Q: Which z-score does the source give for GCUUAUAACAGUUGAUGAGTT against Ndufs4 here?
A: -0.54

Q: For GCGAAUCUCCACAAGAUGGTT against 2300002M23Rik, which z-score is on record?
A: -0.0187

Q: With GCAAUAACCCAAUUCCUGATT against Phex as the sequence, how does the z-score read?
A: 0.179

Q: With GGAGGUCUACAUUUAUUAATT against Dera as the sequence, how does the z-score read?
A: 1.31

Q: Which z-score does the source give for GGUUCGUCAUACCUCCUCATT against C77080 here?
A: -0.00884

Q: Which z-score does the source give for GCGGCAAUUCAAAUGAGUCTT against Rnf14 here?
A: 1.2

Q: With GGCCAAUUUCUUCACUUCUTT against Ints11 as the sequence, how does the z-score read?
A: -0.809

Q: With GGUGCACUUUGAAUCAGGGTT against Uchl4 as the sequence, how does the z-score read?
A: 0.91

Q: With CCAGCUAAACUCUGUAAAATT against Zfp639 as the sequence, how does the z-score read?
A: -0.113

Q: Which z-score does the source give for GGACAAAUACCACAAGUUGTT against Simc1 here?
A: 2.13 (active)

Q: For CCCUGAAACAAUGAAUACATT against Serpini1, which z-score is on record?
A: 0.325

Q: With GGAACUCUGGAAUAAUCUGTT against St6galnac2 as the sequence, how does the z-score read?
A: 1.58

Q: For GGAGUGGUGUGUCAUUGAUTT against Impact, which z-score is on record?
A: -0.663

Q: For GGUCCUACAGGAGAAGAUCTT against Tekt2, which z-score is on record?
A: -2.09 (active)

Q: Which z-score does the source give for GGUGCUGAUGGGAGAUAGUTT against 1700010H22Rik here?
A: -0.851

Q: For GGAACAAGAGAGGACAAGUTT against Papss2, which z-score is on record?
A: 0.555

Q: For CCUGUUGUAUUGUUUAGCGTT against Ago2, which z-score is on record?
A: -0.402

Q: Which z-score does the source give for GGUCCUACAUCUCCUUCGATT against Cars here?
A: -0.194

Q: With GGCCAGUUCUAUGUCAUGATT against Usf2 as the sequence, how does the z-score read?
A: -2.05 (active)

Q: Which z-score does the source give for CCUCCUGACUACAAGAACUTT against Utp14a here?
A: 0.911

Q: With CCGGGUAGUCUUUUUGGUGTT against 9130019O22Rik as the sequence, how does the z-score read?
A: -1.72

Q: For CCACAGACUCUUAAUUAGATT against Ap3b1, which z-score is on record?
A: -2.14 (active)

Q: With GGAUUGGCAACCUCCAUUUTT against Kdm5a as the sequence, how does the z-score read?
A: -0.312

Q: For CGCAGCCUUUACCUCCGAATT against Plekha8, which z-score is on record?
A: -1.12

Q: With GCGGCAAGAUUAAUAAGUCTT against Mpzl1 as the sequence, how does the z-score read?
A: 0.798

Q: With CCCUGAAUAAGGCUGAUCUTT against Krt32 as the sequence, how does the z-score read?
A: -0.801

Q: For GGUACUUAUGUGGAUUGGATT against Rint1, which z-score is on record?
A: -0.272

Q: With GGACAAAGAAUCCAAAAUATT against Etv6 as the sequence, how does the z-score read?
A: 2.25 (active)

Q: Which z-score does the source give for GGAGCUAAGGGAACAAUUATT against Psmc6 here?
A: -2.1 (active)

Q: Which z-score does the source give for CGGCUUUGAAGUGGUGUAUTT against Smad9 here?
A: 1.66

Q: With AUACGAUUUUUGUACUGCUTT against Defa4 as the sequence, how does the z-score read?
A: 0.305

Q: Which z-score does the source give for GGAUGAGUUUGACAAGCUGTT against Rhou here?
A: -0.735

Q: For GCCAGAAGUGAAAAUCGAATT against Fkbp14, which z-score is on record?
A: 0.509

Q: Which z-score does the source give for CAAGAAGGUCAUGUUAUUGTT against Olfr106-ps here?
A: 0.495

Q: For GGACUCAAAACCAUUUACATT against Dram1, which z-score is on record?
A: -1.13

Q: For CCACCAAGGAGACAUAGAUTT against Nans, which z-score is on record?
A: 2.85 (active)

Q: With GCUCCACAAGAUGUAAAGGTT against Il21 as the sequence, how does the z-score read?
A: 0.11

Q: With GACUGAGCUUCUGUGAUGGTT against Olfr921 as the sequence, how does the z-score read?
A: -2.5 (active)

Q: With GCUCCGAAGAGCUAAUACUTT against Tmem25 as the sequence, how does the z-score read?
A: 0.944

Q: With GGAUGAUAAAGACAAAGUATT against Ppm1g as the sequence, how does the z-score read?
A: -0.921

Q: For GCUUAUAAGAGUCUAUCUUTT against Stam, which z-score is on record?
A: -0.217

Q: For CAAUAACACUGGUGCCGACTT against Adam34l, which z-score is on record?
A: 1.73

Q: For GGAUCCAAGGUGAAAAUAUTT against Fam131a, which z-score is on record?
A: -2.25 (active)

Q: Which z-score does the source give for “CUACGAGCCACUUCUGAGATT against Krt87” here?
A: -0.431

Q: With GGAGAUGAAGUUAAAGCGATT against Slc26a6 as the sequence, how does the z-score read?
A: 0.619

Q: With GGAAGAUAACCAUUUUGAATT against Setd4 as the sequence, how does the z-score read?
A: -0.777

Q: Which z-score does the source give for GCCACGUCUGAACACUUCATT against Vamp8 here?
A: 0.873

Q: Which z-score does the source give for GCAAGAAGUUCCUAUCAUCTT against Polr2b here?
A: -1.67

Q: With CGGACAGAUACAAUAGCUATT against Zc3h4 as the sequence, how does the z-score read?
A: -1.53

Q: For GCAUGCUUAAGCCUAUAAATT against Ncstn, which z-score is on record?
A: -1.88

Q: For CGAGCUCAGGUGAGAAAUUTT against Pfpl, which z-score is on record?
A: 0.924

Q: For CCGGCUUAUGCUCAACUUCTT against Bpifb1, which z-score is on record?
A: 0.29

Q: Which z-score does the source give for GGGACAGUGGACCAUUAUGTT against Rnf8 here?
A: -2.41 (active)

Q: With GCUCUCUGAAAGAGUAUUGTT against Khdrbs2 as the sequence, how does the z-score read?
A: 0.963

Q: With GGUUUGGUGUCAGAUGUCATT against Olfr1182 as the sequence, how does the z-score read?
A: -2.32 (active)

Q: Which z-score does the source give for GCUAAGGUCUUACUCCUGGTT against Cdca4 here?
A: 1.13

Q: Which z-score does the source give for “GCUCCUAAUGGAAAGAACGTT against Pla2g4d” here?
A: 0.0914

Q: With GGUAAACCUGCCAAUUUUGTT against Ovch2 as the sequence, how does the z-score read?
A: 1.54

Q: For GCCUGAUAGUGCAGAAACATT against Rabl2, which z-score is on record?
A: -0.233

Q: For GCAAUUGAGAUCUAUACAGTT against Napa, which z-score is on record?
A: -0.0109

Q: For “GGCCCUUCUGGACUAUCAUTT against Ccdc83”, which z-score is on record?
A: 3.39 (active)

Q: With CCAAUGCCGCCAGAAGUUATT against Siah2 as the sequence, how does the z-score read?
A: 0.295

Q: For GGACCAUCCCUGCUUAAUGTT against Brat1, which z-score is on record?
A: -2.09 (active)

Q: For CCAGAAUGUAAACUUGGUCTT against Trpv6, which z-score is on record?
A: 0.0508
